An excerpt weighted towards active compounds, which were near 11% of everything screened.
3T3 cytotox: Cytotoxic Profiling in NIH 3T3 Cell Line of Diverse Libraries Using Quantitative High-Throughput Screening. AID 1345082, 2018. NIH 3T3 viability, CellTiter-Glo ATP luminescence, 48-72 h. 94,000 tested, 4.3% active. Potency, µM (doses to about 96.7 µM), hits mostly inhibitors; further: nearly all actives have a fitted effect of over 55% in size
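Viability of NIH 3T3 cells after 48 or 72 hr compound treatment at 37 °C was assessed by CellTiter-Glo, with luminescence imaged following a 10 min room-temperature step.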
NPR1 antag: Natriuretic polypeptide receptor (hNpr1) antagonism - Primary qHTS | HEK293 hNpr1 GloSensor cGMP, ANP-stimulated luminescence | Potency, µM (titrated, usually from 46.3 µM), hits mostly inhibitors | 76,000 tested, 1.6% active; calls by dose curve; further: nearly all actives have a fitted effect of over 60% in size
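Compound pre-incubated 30 min at room temperature on GloSensor-loaded HEK293 cells stably carrying hNpr1 and the pGS-40F cGMP biosensor. Stimulation uses hNppA at 0.1 nM final; luminescence is taken at baseline and 20 min post-agonist.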
FLuc inh: Firefly luciferase inhibition profiling of diverse chemical library using quantitative high-throughput screening | Luciferin 4-monooxygenase (Photinus pyralis), P08659 | purified P. pyralis luciferase, luminescence, biochemical | Potency, µM (highest dose often 115 µM), actives largely listed as inhibitors | 76,000 tested, 2.5% active | AID 1347043, 2019; further: nearly all actives have a fitted effect of over 65% in size
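FLuc 10nM, D-luciferin 10uM, ATP 10uM, Mg acetate 10mM, Tris acetate pH 7.5, Tween/BSA; cpd qHTS; enzyme added last; CCD luminescence.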
HEK cytotox: Cytotoxic Profiling in HEK 293 Cell Line of Diverse Libraries Using Quantitative High-Throughput Screening; HEK 293 viability, ATP luminescence (CellTiter-Glo), 48-72 h; 94,000 tested, 6.6% active; Potency, µM (series often up to 115 µM), usual class: inhibitors; AID 1345083, 2018; further: nearly all actives have a fitted effect of over 60% in size
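Pintool-delivered compounds were incubated with HEK 293 cells (250 cells/well) at 37 degree Celsius for 48 or 72 hr. ATP-dependent luminescence (CellTiter-Glo) then reported remaining viable cells.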
Each line names hits and unclear results; the compound was inactive in the other large screens. Unless noted, the call rests on the fitted dose curve; in most records, active means well fitted curve in the direction sought with a large enough effect; inconclusive means small, poorly fitted or top-dose-only effect, or another doubt; inactive means no such curve, though single readings can be large; an effect the other way counts as inactive or inconclusive.

Cc1ccc(C2=NC3(CCN(C(=O)c4ccoc4)CC3)ON2)cc1	FLuc inh 31.6µM
CCc1cccc(NC(=O)Cn2c(-c3ccc(F)cc3)nc(C)c(CCO)c2=O)c1	3T3 cytotox inconclusive, HEK cytotox inconclusive
Cc1noc(C)c1-c1cc(-c2ccccc2F)cn2cncc12	3T3 cytotox inconclusive, HEK cytotox 79µM
O=C1NC(=NC2CCCCC2)C2(CCN(CC3CCCCC3)CC2)N1c1cc(F)cc(F)c1	none (no result: NPR1 antag, FLuc inh)
COCCn1c(CN2C(=O)N(C)C(=O)C2(C)C)nnc1C1CC(N)C1 (stereo not given)	none
O=c1ncn(CC2CC2)c2ccc(-c3ccc4c(c3)OCO4)nc12	3T3 cytotox inconclusive, FLuc inh 45µM
COc1cccc(Nc2ncc3c(n2)C(C)(C(=O)Nc2ccc(OC)nc2)CC3)c1 (stereo not given)	3T3 cytotox inconclusive, HEK cytotox 89µM
CCc1ccc(NC(=O)Cn2c(=O)c(-c3noc(CC)n3)c3n(c2=O)CCCCC3)cc1	none
CC1=C[C@@H](CNC(=O)c2ccc(C#N)cc2)[C@H](C(C)C)C[C@H]1CC(=O)NCCN(C)C	HEK cytotox inconclusive
O=C(c1cc(F)ccc1F)N1CCC(Oc2cccnc2)C1 (stereo not given)	none (no result: NPR1 antag, FLuc inh)
O=C(NC1CCN(c2cc(-c3ccccc3)[nH]n2)CC1)c1cc2ccccc2[nH]1	NPR1 antag inconclusive, FLuc inh inconclusive, HEK cytotox inconclusive
CNC(=O)c1cccc(-c2cnc(Nc3cccnc3)c3c2CCO3)c1	3T3 cytotox inconclusive, FLuc inh 25.1µM, HEK cytotox inconclusive
Clc1ccc(-c2nnc([C@H]3CCN(Cc4ccco4)C3)o2)cc1	FLuc inh 44.7µM
CN1CC(=O)N(C2CCC2)Cc2c(NC3CC3)ncnc21	none (no result: NPR1 antag, FLuc inh)
CCNc1nccc(N2CCC(CC(=O)N3CCN(c4ccccc4F)CC3)CC2)n1	3T3 cytotox 18µM, HEK cytotox inconclusive
COCCOC(=O)C1=C(C)N=C2SC=C(CC(=O)N3CCCCC3C)N2C1c1ccccc1 (stereo not given)	HEK cytotox 35µM
COc1ccccc1OCc1nc2c(n1Cc1ccccc1)C(=O)N(Cc1ccccc1F)CCN2	3T3 cytotox inconclusive, HEK cytotox inconclusive
CCn1cc(-c2ccc(Cl)cc2)cc1C(=O)N1CCN(C(C)C)CC1	3T3 cytotox 40µM, HEK cytotox inconclusive
COc1ccc(Cl)cc1S(=O)(=O)N1CCC(n2cnnc2C(C)C)CC1	none
Cc1ccc(-c2ncc(C(=O)NCCN(C)C3CCCCC3)c(-c3ccncc3)n2)cc1	3T3 cytotox 25.1µM, HEK cytotox 20µM
O=C1CCN(C(=O)C2CCN(Cc3c[nH]c4ccccc34)CC2)CCCCCCN1	none
Cc1ccsc1C(=O)N1CCC2(CC1)C(=O)N(c1cccc(F)c1)C2c1ccccc1 (stereo not given)	3T3 cytotox inconclusive, HEK cytotox 25.1µM (no result: NPR1 antag, FLuc inh)
CN(C)C(=O)c1ccc2c(c1)NC(C)(COc1ccc3[nH]ccc3c1)CO2 (stereo not given)	HEK cytotox inconclusive
Cc1ccc(N2CC(c3noc(-c4cc(F)ccc4Cl)n3)CC2=O)cc1 (stereo not given)	3T3 cytotox inconclusive, HEK cytotox inconclusive
CNc1nccc(N2CCC(CC(=O)NC3CCN(Cc4ccccc4)CC3)CC2)n1	3T3 cytotox 35µM, HEK cytotox inconclusive
Cc1ccc2nc(C(C)NC(=O)c3cnc(-c4ccccn4)[nH]c3=O)[nH]c2c1 (stereo not given)	3T3 cytotox inconclusive, HEK cytotox 25µM
Cc1cnc(CC2CCN(S(=O)(=O)c3ccc4c(c3)CCC4)C2)n1CC1CC1 (stereo not given)	3T3 cytotox inconclusive, NPR1 antag inconclusive, HEK cytotox 50µM
CCc1nc(C)c(C(=O)N2CCC3(CC2)CC(c2ccccc2)CN(CC)C3)o1 (stereo not given)	none
